Records with an inconclusive call do not appear. The source made the active and inactive calls. The call rests on the fitted dose curve; in most records, active means well fitted curve in the direction sought with a large enough effect; inconclusive means small, poorly fitted or top-dose-only effect, or another doubt; inactive means no such curve, though single readings can be large; an effect the other way counts as inactive or inconclusive.
Assays:
[1] = qHTS of pediatric cancer cell lines to identify multiple opportunities for drug repurposing: Primary screen for BT-12 cells (AID 1347101); further: nearly all actives have a fitted effect of over 25% in size; further: potency means the concentration at half of the fitted maximal effect
Procedure, shortened: (§1)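 Cells (500-1,000/well) rested 5 h, then received compounds for 48 h; metabolically active cells were measured by CellTiter-Glo luminescence. Final concentrations spanned up to 46 µM (MIPE, 11-point) or 0.59 nM-46 µM (NPC, 8-point) in primary screens, 11-point in follow-ups.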

[2] = qHTS of pediatric cancer cell lines to identify multiple opportunities for drug repurposing: Primary screen for Rh18 cells (AID 1347102); further: nearly all actives have a fitted effect of over 65% in size
Procedure, shortened: (§2)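 Cells (500-1,000/well) in growth media were settled 5 h at 37 degrees C, then given compounds for 48 h. Viability was read as CellTiter-Glo luminescence. Primary runs used MIPE at 11 points (0.78 nM-46 µM) and NPC at 8 points (0.59 nM-46 µM); follow-ups used 11 points.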

[3] = qHTS of pediatric cancer cell lines to identify multiple opportunities for drug repurposing: Primary screen for OHS-50 cells (AID 1347103); further: nearly all actives have a fitted effect of over 40% in size; further: potency means the concentration at half of the fitted maximal effect
Procedure, shortened: as §1

[4] = qHTS of pediatric cancer cell lines to identify multiple opportunities for drug repurposing: Primary screen for MG 63 (6-TG R) cells (AID 1347105); further: nearly all actives have a fitted effect of over 50% in size; further: potency means the concentration at half of the fitted maximal effect
Procedure, shortened: (§3)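 500-1,000 cells/well; 5 h pre-incubation 37 °C/5% CO2; compound pinned; 48 h; CellTiter-Glo, 15 min RT; luminescence. MIPE 11-pt from 0.78 nM, NPC 8-pt from 0.59 nM final. Bortezomib 2.3 µM final as positive control.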

[5] = qHTS of pediatric cancer cell lines to identify multiple opportunities for drug repurposing: Primary screen for control Hh wild type fibroblast cells (AID 1347106); further: nearly all actives have a fitted effect of over 55% in size; further: potency means the concentration at half of the fitted maximal effect
Procedure, shortened: as §2

[6] = qHTS of pediatric cancer cell lines to identify multiple opportunities for drug repurposing: Primary screen for Rh30 cells (AID 1347107); further: series mostly up to about 46 µM; nearly all actives have a fitted effect of over 75% in size
Procedure, shortened: as §2

[7] = qHTS of pediatric cancer cell lines to identify multiple opportunities for drug repurposing: Primary screen for RD cells (AID 1347104); further: nearly all actives have a fitted effect of over 55% in size; further: potency means the concentration at half of the fitted maximal effect
Procedure, shortened: as §3

[8] = qHTS of pediatric cancer cell lines to identify multiple opportunities for drug repurposing: Primary screen for Rh41 cells (AID 1347108);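 further: series mostly up to about 46 µM; luminescence drop marks cytotoxic hits; nearly all actives have a fitted effect of over 70% in size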
Procedure, shortened: as §3

[9] = qHTS of pediatric cancer cell lines to identify multiple opportunities for drug repurposing: Confirmatory screen for A673 cells (AID 1347110);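 further: potency means the concentration at half of the fitted maximal effect; cells exposed to compound for 48 h before the viability read; nearly all actives have a fitted effect of over 65% in size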
Procedure, shortened: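 Cells plated at 500-1,000/well were treated five hours later with multi-point dilutions up to 46 µM final. After two days, CellTiter-Glo was added and luminescence read.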

[10] = qHTS of pediatric cancer cell lines to identify multiple opportunities for drug repurposing: Confirmatory screen for SK-N-MC cells (AID 1347111);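 further: potency means the concentration at half of the fitted maximal effect; cells exposed to compound for 48 h before the readout; nearly all actives have a fitted effect of over 70% in size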
Procedure, shortened: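 Metabolically active cells were quantified by ATP-dependent luminescence (CellTiter-Glo, 15 min at room temperature) following 48 h treatment. Cells had been plated at 500-1,000 per well and settled for 5 h beforehand.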

[11] = qHTS of pediatric cancer cell lines to identify multiple opportunities for drug repurposing: Confirmatory screen for BT-12 cells (AID 1347112); further: potency means the concentration at half of the fitted maximal effect; nearly all actives have a fitted effect of over 55% in size
Procedure, shortened: as §2

[12] = qHTS of pediatric cancer cell lines to identify multiple opportunities for drug repurposing: Confirmatory screen for DAOY cells (AID 1347114); further: nearly all actives have a fitted effect of over 65% in size; further: potency means the concentration at half of the fitted maximal effect
Procedure, shortened: (§4)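 Viability measured as metabolically active cells via CellTiter-Glo luminescence following 48 hours of compound exposure, 11-point dilutions in confirmatory testing. 500-1,000 cells/well plated 5 hours before dosing; controls were DMSO and 2.3 µM bortezomib.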

[13] = qHTS of pediatric cancer cell lines to identify multiple opportunities for drug repurposing: Confirmatory screen for BT-37 cells (AID 1347117); further: potency means the concentration at half of the fitted maximal effect; nearly all actives have a fitted effect of over 55% in size
Procedure, shortened: as §2

[14] = qHTS of pediatric cancer cell lines to identify multiple opportunities for drug repurposing: Confirmatory screen for TC32 cells (AID 1347118);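 further: potency means the concentration at half of the fitted maximal effect; cells exposed to compound for 48 h before the read; nearly all actives have a fitted effect of over 65% in size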
Procedure, shortened: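 Luminescent CellTiter-Glo read-out of metabolically active TC32 cells after 48 h compound exposure. Primary: MIPE 11-point, 0.78 nM–46 µM; NPC 8-point, 0.59 nM–46 µM. Confirmatory: 11-point dilutions.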

[15] = qHTS of pediatric cancer cell lines to identify multiple opportunities for drug repurposing: Confirmatory screen for control Hh wild type fibroblast cells (AID 1347121); further: nearly all actives have a fitted effect of over 70% in size
Procedure, shortened: as §2

[16] = qHTS of pediatric cancer cell lines to identify multiple opportunities for drug repurposing: Confirmatory screen for NB1643 cells (AID 1347109); further: potency means the concentration at half of the fitted maximal effect; nearly all actives have a fitted effect of over 45% in size
Procedure, shortened: as §2

[17] = qHTS of pediatric cancer cell lines to identify multiple opportunities for drug repurposing: Confirmatory screen for LAN-5 cells (AID 1347113)
Procedure, shortened: as §2

[18] = qHTS of pediatric cancer cell lines to identify multiple opportunities for drug repurposing: Confirmatory screen for SJ-GBM2 cells (AID 1347116); further: potency means the concentration at half of the fitted maximal effect; nearly all actives have a fitted effect of over 60% in size
Procedure, shortened: as §4

[19] = qHTS of pediatric cancer cell lines to identify multiple opportunities for drug repurposing: Confirmatory screen for MG 63 (6-TG R) cells (AID 1347119)
Procedure, shortened: as §2

Measured: Potency

CCN(C(C)=O)c1cccc(-c2ccnc3c(C#N)cnn23)c1
inactive: [1] | [2] | [3] | [4] | [5] | [6]

C[C@]12CCC(=O)C(O)=C1CC[C@@H]1[C@@H]2CC[C@]2(C)C(=O)CC[C@@H]12
inactive: [1] | [2] | [3] | [4] | [5] | [6]

Cc1ccc(-c2nc3ccc(C)cn3c2CC(=O)N(C)C)cc1
inactive: [1] | [3] | [7] | [4] | [5] | [6]

CN(C)CCN(C)CCc1ccc(Cl)c(Cl)c1
inactive: [1] | [2] | [4] | [5] | [6]

CC(=O)[C@H]1CC[C@H]2[C@@H]3CC[C@H]4C[C@H](O)CC[C@]4(C)[C@H]3C(=O)C[C@]12C
inactive: [1] | [2] | [4] | [5] | [6] | [8]

O=[N+]([O-])c1cc([As](=O)(O)O)ccc1O
inactive: [1] | [3] | [7] | [4] | [5] | [6] | [8]

Cc1ncc(CNC(=O)N(CCCl)N=O)c(N)n1
inactive: [1] | [3] | [7] | [4] | [5] | [6]

COc1ccc2c(c1OC)CN1CCc3cc4c(cc3C1C2)OCO4 (stereo not drawn)
inactive: [4] | [5] | [6]
active: [1] 15500 nM | [3] 17400 nM

NN=C(N)N
inactive: [1] | [3] | [7] | [4] | [5] | [6] | [8]

N[C@@H](Cc1ccc(Oc2cc(I)c(O)c(I)c2)c(I)c1)C(=O)O
inactive: [1] | [3] | [7] | [4] | [5] | [6]

C[C@@H]1[C@@H](C(=O)C[C@H]2O[C@@H]3O[C@]4(C)CC[C@@H]5[C@H](C)CC[C@@H]([C@H]2C)[C@@]35OO4)O[C@@H]2O[C@]3(C)CC[C@H]4[C@H](C)CC[C@@H]1[C@@]24OO3
inactive: [4] | [5] | [6] | [12] | [15]
active: [1] 432 nM | [3] 385 nM | [9] 6570 nM | [10] 2930 nM | [11] 14700 nM | [13] 1650 nM | [14] 9270 nM

C[C@H]1O[C@@H](O[C@H]2[C@@H](O)C[C@H](O[C@H]3[C@@H](O)C[C@H](O[C@H]4CC[C@@]5(C)[C@H](CC[C@@H]6[C@@H]5CC[C@]5(C)[C@@H](C7=CC(=O)OC7)CC[C@]65O)C4)O[C@@H]3C)O[C@@H]2C)C[C@H](O)[C@@H]1O
active: [1] 21.9 nM | [3] 11 nM | [7] 7.5 nM | [4] 5.3 nM | [5] 841 nM | [16] 329 nM | [9] 465 nM | [10] 131 nM | [11] 185 nM | [17] 233 nM | [12] 65.7 nM | [18] 233 nM | [13] 58.5 nM | [14] 82.7 nM | [19] 46.5 nM
inactive: [6]

Reference: PubChem BioAssay (NCATS)
